Test results published in PubChem BioAssay AID651812 (National Center for Advancing Translational Sciences (NCATS), 2012).
Among all 2,100 compounds or so, about 650 (31%) were called active. Inconclusive results (about 16%) are left out. The call rests on the fitted dose curve; in most records, active means well fitted inhibition curve with a large enough effect; inconclusive means small, poorly fitted or top-dose-only effect; inactive means flat fitted curve, though single readings scatter. The list shows a part of the results.

Experiment: qHTS for inhibitors of Vif-A3G interactions: Cherry picks; further: nearly all actives have a fitted effect of over 80% in size
Conditions: HeLa A3G-eYFP + Vif (tagged APOBEC3G with the HIV-1 protein that degrades it), 24 h; Potency: eYFP fluorescence increase; series mostly up to 36.9 µM
Summary of the method: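 Cherry-picked compounds tested at several concentrations on A3G-eYFP/Vif HeLa cells for 24 hours; loss of Vif-driven degradation read as eYFP fluorescence by cytometric plate imaging, 488 nm excitation, 500-530 nm emission.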
Potency means the concentration at half of the fitted maximal effect.

Potency, active:
CC[n+]1ccccc1/C=C1\Sc2ccc(C)cc2N1C 20.6 µM, CC(C)NC(=S)N/N=C/c1sc(N2CCCCC2)nc1-c1cccs1 23.1 µM, O=C1/C(=C/c2c[nH]c3ccccc23)CCC/C1=C\c1c[nH]c2ccccc12 18.4 µM, CCCN1C(=O)/C(=C/C=C2\N(CC)c3ccccc3C2(C)C)SC1=S 3.96 µM, Cc1cc(NC(=O)c2ccco2)cc(-c2nc3cc(Cl)ccc3o2)c1O 18.4 µM, CC(C)(C)c1ccc(C(=O)C[n+]2cccc3cc(Cl)ccc32)cc1 20.6 µM, COc1ccccc1-c1noc(-c2ccc(NCc3ccco3)c([N+](=O)[O-])c2)n1 23.1 µM, N#Cc1c(-c2ccccc2F)cc(C2CC2)nc1SCC(=O)c1cccs1 17.7 µM, CCCCN1C(=O)/C(=C2/Sc3ccccc3N2C)S/C1=N\c1ncn[nH]1 18.4 µM, Cc1cc(C)c2nc(SCC(=O)N3CC(=O)Nc4ccccc43)c(C#N)cc2c1 12.5 µM, COc1cc(/C=C2\SC(=S)N(Nc3ncc(C(F)(F)F)cc3Cl)C2=O)ccc1O 18.4 µM, O=C(NCC1CCCO1)c1nn2c(C(F)(F)F)cc(-c3cc(Br)cs3)nc2c1Br (centres undefined) 13 µM, N#C/C(=C\c1ccc(-c2ccc(C(=O)O)cc2)o1)c1nc2ccccc2[nH]1 4.61 µM, CCc1cccc2c(C(O)c3c[nH]c4ccccc34)c[nH]c12 (centres undefined) 20.6 µM, Cc1ccc2nc3c(cc(S(=O)(=O)c4ccccc4)c(=N)n3Cc3ccco3)c(=O)n2c1 29.1 µM, O=[N+]([O-])c1ccc(/C=C/C2=NN(c3ccccc3)C(c3ccco3)C2)o1 (centres undefined) 3.66 µM, CCN(CC)c1ccc2cc(-c3nc(-c4cccs4)no3)c(=O)oc2c1 2.91 µM, CCN1C(=S)SC(=O)C1=C1C=C(C)N(Cc2ccco2)C(C)=C1 14 µM, CCOc1cc(/C=C2\CCC/C(=C\c3cc(Cl)c(O)c(OCC)c3)C2=O)cc(Cl)c1O 12.5 µM, CCN1/C(=C\C=C(C(C)=O)C(C)=O)Sc2ccccc21 20.6 µM, Cc1cc(/C=C2\SC(=S)N(C)C2=O)c(C)n1-c1ccccc1O 23.1 µM, COc1ccc2c(C)cc(SCC(=O)N3CCOCC3)nc2c1 18.4 µM, Clc1ccc(/C=N/NC2=Nc3cccc4cccc2c34)cc1 18.4 µM, O=c1[nH]c2ccccc2n2c(C(F)(F)F)nnc12 16.4 µM, CCOc1ccc(N(C)c2ccc(/C=C3/SC(=S)NC3=O)cc2)cc1 17.7 µM, CCCOc1cc(N(CC)CC)ccc1/C=C(/C#N)c1nc2ccc(C)cc2[nH]1 18.4 µM, Cc1ccc(/C(C#N)=C\c2ccc(N3CCOCC3)o2)cc1 19.8 µM, COc1cccc(C(=O)c2sc3nc(-c4ccccc4)cc(C(F)(F)F)c3c2N)c1 1.64 µM, CCOC(=O)/C=c1\s/c(=C\c2ccccc2C)c(=O)n1CC(=O)NCc1ccc2c(c1)OCO2 15.8 µM, CC[n+]1c(/C=C/Nc2ccccc2)oc2ccc(OC)cc21 20.6 µM, CCOC(=O)c1ccc(NC(=O)CSc2nc(-c3ccc(OC)cc3)cc(C(F)(F)F)c2C#N)cc1 20.6 µM, Cc1ccc(NC(=O)c2ccc(NCc3ccco3)c([N+](=O)[O-])c2)cc1Cl 18.4 µM, CN(C)c1ccc(/C=C/c2cnnc3ccccc23)cc1 20.6 µM, CCCCn1c(N)c(N(CC(C)C)C(=O)Cc2ccc(S(=O)(=O)N3CCOCC3)s2)c(=O)[nH]c1=O 18.4 µM, CC(=O)/C(N=Nc1cc(C)ccc1O)=C(\C)O 16.4 µM

Potency, inactive:
O=C(Nc1nc2ccccc2s1)c1ccc([N+](=O)[O-])o1, CCc1ccc2nc(SCC(=O)Nc3ccccc3N3CCOCC3)c(C#N)cc2c1, O=C1/C(=C/c2ccc([N+](=O)[O-])cc2)Oc2cc(O)ccc21, O=C1[C@@H]2[C@@H](CN3CN(c4ccccc4)N=C(c4ccccc4)[C@@]23c2ccccc2)C(=O)N1c1ccccc1, CC1(C(=O)NCc2ccco2)Cc2c(-c3cccc(C(N)=O)c3)ccnc2O1 (centres undefined), C=CCn1c(SCc2c(C)noc2C)nc2cc(C(=O)O)ccc2c1=O, O=C1NC(=Nc2ccccc2Cl)S/C1=C\c1cc([N+](=O)[O-])ccc1O, CC(=O)c1cccc(-c2ccnc3c2CC(C(=O)NCC2CCOCC2)O3)c1 (centres undefined), O=C(COc1ccc(C(=O)c2ccccc2)cc1)NCc1ccc(F)cc1, COc1ccc2nc(Nc3nc(CSc4ccc(C)cc4)cc(=O)[nH]3)nc(C)c2c1, COc1ccccc1CCC(=O)Nc1ccc2c(c1)c(=O)n(C)n2Cc1ccc(F)cc1, CC(=O)Nc1cccc(-c2ccnc3c2CC(C(=O)Nc2ccc(Cl)cc2)O3)c1 (centres undefined), C=CCSc1nc2ccccc2n1C(=O)/C=C/c1cc(OC)c(OC)c(OC)c1, COc1ccc(C(=O)Nc2sc3c(c2C#N)CCN(C(C)=O)C3)cc1, Cc1ccccc1OCC(=O)N/N=C/c1ccc(N(C)C)cc1, CCOC(=O)C1CCCN(C(=O)c2ccc3nc(-c4cccc(OC)c4)oc3c2)C1 (centres undefined), CCOc1ccc(S(=O)(=O)N(CC(=O)N/N=C/c2ccc(-c3ccc([N+](=O)[O-])cc3)o2)c2ccccc2)cc1, COc1ccc2c(c1)c(C(=O)N/N=C/c1ccc(Cl)cc1)c(C)n2C, Cc1[nH]c2ccccc2c1/C=C/c1ccnc2ccccc12, CCn1c(CNC(=O)C23CC4CC(CC(C4)C2)C3)nnc1SCC(=O)Nc1ccc(OC)cc1, COc1ccccc1-c1cc(C(=O)NN)[nH]n1, O=C(N/N=C/c1cccs1)c1n[nH]c2c1CCC2, CCOC(=O)c1ccc(NC(=S)NC(=O)C2CCCC2)cc1, CCC1CCCCN1CCCNC(=O)c1ccc2c(c1)N(Cc1ccccc1F)C(=O)c1ccccc1S2(=O)=O (centres undefined), NC(=O)C1CCN(c2nc3ccccc3nc2NS(=O)(=O)c2ccc(Br)cc2)CC1, CCCN(C(=O)CSc1n[nH]c(-c2ccc(OC)cc2)n1)c1c(N)n(Cc2ccccc2)c(=O)[nH]c1=O, CC(=O)/C(=C\N(C)C)Sc1ccc(Cl)cc1, CCCc1nc2c(C)cc(Br)cn2c1Cc1ccccc1, N#C/C(=C/c1ccc2c(c1)OCO2)C(=O)Nc1ccc(O)cc1, Cc1ccc(-c2cc(NC=O)c3ncc(-c4cccc(C(=O)N(C)C)c4)n3c2)cc1, CCOC(=O)c1cccc(NC(=O)N2CC=C(c3c[nH]c4ccccc34)CC2)c1, COc1ccc(-c2cc(NC=O)c3ncc(-c4ccc(OC)c(OC)c4)n3c2)cc1OC, CCOC(=O)c1cc(-c2ccccc2C)n(CC2CC(c3ccc(OC)cc3)=NO2)n1 (centres undefined), O=C(NC1C/C(=N/O)c2cc3c(cc21)OCO3)C(F)(F)F (centres undefined), CCOc1ccc(NC(=O)N2CC=C(c3c[nH]c4ccccc34)CC2)cc1, CCOc1ccc(C(=O)COC(=O)Cc2n[nH]c(=O)c3ccccc23)cc1, O=c1c2cc3ccccc3n2cnn1Cc1ccccc1F, COc1ccc(NC(=S)Nc2ncccc2C)c(OC)c1, CN(Cc1cnn(Cc2ccccc2)c1)C(=O)c1cccc(S(=O)(=O)N2CCOCC2)c1, CCOc1ccccc1C(=O)Nc1c(C(=O)Nc2ccc(F)cc2)oc2ccccc12, COc1ccc(C(=O)C(C)[n+]2ccc(C)c3ccccc32)cc1[N+](=O)[O-] (centres undefined), O=S(=O)(Nc1cccc2ncccc12)c1cccs1, C[C@@H]1O[C@@H](O[C@@H]2C(=O)c3c(O)cc(O)cc3O[C@H]2c2ccc(O)c(O)c2)[C@H](O)[C@H](O)[C@H]1O, CCCN1CCC(=NNc2ccc(S(=O)(=O)N3CCOCC3)cc2[N+](=O)[O-])CC1, COc1cc(/C=N/Nc2ccc(Cl)nn2)cc(OC)c1O, c1ccc2[nH]c(NN=C3CCCCCC3)nc2c1, Cn1nnnc1SCc1nc2scc(-c3ccc(Cl)cc3)c2c(=O)[nH]1, CCN(CC)c1ccc(/C=N/NC(=O)c2ccco2)c(O)c1, COc1cc(C2C3=C(COC3=O)Oc3cc4c(cc32)OCO4)ccc1OC(C)=O (centres undefined), Cc1cc(NC(=O)CSc2nc(-c3cccs3)nc3ccccc23)no1, Cc1ccc2c(Cl)c(C)c(N3CCCC3)nc2n1, O=C(NC(=S)Nc1c(Cl)cc(Cl)cc1Cl)c1ccccc1, COc1cc(C(=O)NCCOc2cc(C)cc(C)c2)c(Br)c(OC)c1OC, COC(=O)c1ccc(Oc2cc(C)nc(SC)n2)cc1, COc1ccc(N2C(=O)CC(Sc3nc(C)c4c(n3)CCCC4)C2=O)cc1 (centres undefined), O=[N+]([O-])/C=C\c1ccc(N2CCCC2)c(F)c1, COc1ccc(/C=N/NC(=O)c2cccnc2)cc1CSc1ccccn1, Cc1cc(N2CCN(Cc3cn(C)nc3-c3ccccc3F)CC2)cc(C)n1, Cc1noc(C)c1COc1ccc(C(=O)NNC(=O)c2ccccc2F)cc1, COC(=O)CCC(=O)NC(=S)Nc1sc(C)c(C)c1C(N)=O, Cn1ccnc1Sc1nc2ccccc2nc1NS(=O)(=O)c1ccccc1, Cc1cc(C)cc(Oc2nc(C(F)(F)F)nc3ccccc23)c1, C/C(=N\NC(=S)NC(C)C)c1ccc(C(C)(C)C)cc1, CC1(C)Cc2nc3sc4c(SCC(=O)NCc5ccco5)ncnc4c3cc2CO1
